Inconclusive results are not listed. Calls of active or inactive are those of the source. The call rests on the fitted dose curve; in most records, active means well fitted curve in the direction sought with a large enough effect; inconclusive means small, poorly fitted or top-dose-only effect, or another doubt; inactive means no such curve, though single readings can be large; an effect the other way counts as inactive or inconclusive.
Experiments:
CRL-7250 = normal cell line; experiment: Cytotoxic Profiling of Annotated Libraries Using Quantitative High-Throughput Screening (AID 1296008); conditions: Five cell lines viability, CellTiter-Glo ATP luminescence, 48-72 h; max response: hits give low values; further: nearly all actives have a fitted effect of over 60% in size; further: potency means the concentration at half of the fitted maximal effect; on max response: on the % scale 0 is the no-effect control and ±100 the full control effect
Procedure, shortened: (§1)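 Cells exposed to compounds for 48 or 72 hr at 37 degrees Celsius. Viability read as ATP-coupled luminescence with CellTiter-Glo after 10 min at room temperature.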

HEK293 = experiment: as above; conditions: Five cell lines viability, CellTiter-Glo ATP luminescence, 48-72 h; max response: hits give low values
Procedure, shortened: as §1

HaCat [1] = experiment: as above; conditions: Five cell lines viability, CellTiter-Glo ATP luminescence, 48-72 h; max response: hits give low values
Procedure, shortened: as §1

KB-3-1 = experiment: as above; conditions: Five cell lines viability, CellTiter-Glo ATP luminescence, 48-72 h; max response: hits give low values
Procedure, shortened: as §1

NIH3T3 [2] = experiment: as above; conditions: Five cell lines viability, CellTiter-Glo ATP luminescence, 48-72 h; max response: hits give low values
Procedure, shortened: as §1

HACAT [3] = experiment: qHTS assay to identify novel small-molecules to repurpose for Merkel cell carcinoma treatment (AID 1296009); conditions: MCC and control cell lines, CellTiter-Glo viability, 72 h; at 44.8 µM (top of the series) unless noted; further: nearly all actives have a fitted effect of over 60% in size
Procedure, shortened: (§2)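 Dose-response viability screen; 72 hr exposure at 37 degree celsius; CellTiter-Glo added, 10 min room temperature, luminescence read; RLUs scaled between no-cell and DMSO wells.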

NIH3T3 [4] = experiment: as above; conditions: MCC and control cell lines, CellTiter-Glo viability, 72 h; at 44.8 µM (top of the series) unless noted
Procedure, shortened: as §2

C33A = experiment: Primary qHTS to identify gynecologic anti-cancer compounds using libraries of approved drugs and bioactive compounds (AID 1345084); conditions: Gynecologic cancer cell panel viability, ATPlite luminescence, 48 h; series mostly up to 57.5 µM; further: on the % scale 0 is the no-effect control and ±100 the full control effect; nearly all actives have a fitted effect of over 55% in size
Procedure, shortened: (§3)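 ATP-based viability (ATPlite), 1,000 cells/well, 16 h pre-incubation, 48 h compound at 37 C, 5% CO2, 15 min RT before read.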

CAOV3 = experiment: as above; conditions: Gynecologic cancer cell panel viability, ATPlite luminescence, 48 h; series mostly up to 57.5 µM
Procedure, shortened: as §3

CASKI = experiment: as above; conditions: Gynecologic cancer cell panel viability, ATPlite luminescence, 48 h; series mostly up to 57.5 µM
Procedure, shortened: as §3

Es-2 = experiment: as above; conditions: Gynecologic cancer cell panel viability, ATPlite luminescence, 48 h; series mostly up to 57.5 µM
Procedure, shortened: as §3

HeLa = experiment: as above; conditions: Gynecologic cancer cell panel viability, ATPlite luminescence, 48 h; series mostly up to 57.5 µM
Procedure, shortened: as §3

Hek293T = experiment: as above; conditions: Gynecologic cancer cell panel viability, ATPlite luminescence, 48 h, control line for the selectivity index; series mostly up to 57.5 µM
Procedure, shortened: as §3

JEG-3 = experiment: as above; conditions: Gynecologic cancer cell panel viability, ATPlite luminescence, 48 h; series mostly up to 57.5 µM
Procedure, shortened: as §3

OV90 = experiment: as above; conditions: Gynecologic cancer cell panel viability, ATPlite luminescence, 48 h; series mostly up to 57.5 µM
Procedure, shortened: as §3

PA-1 = experiment: as above; conditions: Gynecologic cancer cell panel viability, ATPlite luminescence, 48 h; series mostly up to 57.5 µM
Procedure, shortened: as §3

CC1(CO)CCCC2(C)C1C(OC(=O)c1ccccc1)CC1C(=O)OCC12O (centres undefined)
inactive: max response (CRL-7250) -1.52% | max response (HEK293) -0.598% | outcome (HaCat [1]) | max response (KB-3-1) 5.44% | outcome (NIH3T3 [2]) | outcome (HACAT [3]) | outcome (NIH3T3 [4]) | Potency (C33A) | Potency (CAOV3) | outcome (CASKI) | Potency (Es-2) | Potency (HeLa) | Potency (Hek293T) | Potency (JEG-3) | Potency (OV90) | Potency (PA-1)

C[C@H]1[C@H](C)C[C@@H](C(=O)O)C2CC[C@]3(C)C(=CC[C@@H]4[C@@]5(C)CC[C@H](O)C(C)(C)[C@@H]5CC[C@]43C)[C@@H]21 (some centres undefined)
inactive: max response (CRL-7250) -4.25% | outcome (HaCat [1]) | max response (KB-3-1) 8.63% | outcome (NIH3T3 [2]) | outcome (HACAT [3]) | outcome (NIH3T3 [4]) | Potency (C33A) | Potency (CAOV3) | outcome (CASKI) | Potency (Es-2) | Potency (HeLa) | Potency (Hek293T) | Potency (JEG-3) | Potency (OV90) | Potency (PA-1)
active: Potency (HEK293) 25.9 µM

O=C(O)c1cc(C(F)(F)F)ccc1N1CC[C@H](OCc2ccccn2)C1
inactive: outcome (CRL-7250) | max response (HEK293) -6.22% | outcome (HaCat [1]) | max response (KB-3-1) 6.78% | outcome (NIH3T3 [2]) | outcome (HACAT [3]) | outcome (NIH3T3 [4]) | Potency (C33A) | Potency (CAOV3) | outcome (CASKI) | Potency (Es-2) | Potency (HeLa) | Potency (Hek293T) | Potency (JEG-3) | Potency (OV90) | Potency (PA-1)

CC1(C)CC[C@]2(C(=O)O[C@@H]3O[C@H](CO)[C@@H](O)[C@H](O)[C@H]3O)CC[C@]3(C)C(=CCC4[C@@]5(C)C[C@H](O)[C@H](O[C@@H]6O[C@H](C(=O)O)[C@@H](O)[C@H](O)[C@H]6O)[C@@](C)(CO)C5CC[C@]43C)C2C1 (some centres undefined)
inactive: max response (CRL-7250) -4.26% | max response (HEK293) 1.87% | outcome (HaCat [1]) | max response (KB-3-1) -16.3% | outcome (NIH3T3 [2]) | outcome (HACAT [3]) inactive [at 9.27 µM] | outcome (NIH3T3 [4]) inactive [at 9.27 µM] | activity change, negative = cytotoxicity (C33A) -10.3% [at 6.55 µM] | activity change, negative = cytotoxicity (CAOV3) 19.8% [at 6.55 µM] | activity change, negative = cytotoxicity (CASKI) -13.7% [at 6.55 µM] | activity change, negative = cytotoxicity (Es-2) -1.31% [at 6.55 µM] | activity change, negative = cytotoxicity (HeLa) -7.43% [at 6.55 µM] | activity change, negative = cytotoxicity (Hek293T) -0.0375% [at 6.55 µM] | activity change, negative = cytotoxicity (JEG-3) -4.92% [at 6.55 µM] | activity change, negative = cytotoxicity (OV90) -11.4% [at 6.55 µM] | activity change, negative = cytotoxicity (PA-1) 1.64% [at 6.55 µM]

COc1ccc2[nH]c(S(=O)Cc3ncc(C)c(OC)c3C)nc2c1 (centres undefined)
inactive: max response (CRL-7250) -15.2% | max response (HEK293) 3.04% | outcome (HaCat [1]) | max response (KB-3-1) 6.01% | outcome (NIH3T3 [2]) | outcome (HACAT [3]) | outcome (NIH3T3 [4]) | Potency (C33A) | Potency (CAOV3) | outcome (CASKI) | Potency (Es-2) | Potency (HeLa) | Potency (Hek293T) | Potency (JEG-3) | Potency (OV90) | Potency (PA-1)

CNC(=O)c1ccc2c(c1)CCO[C@H]2CCN1CCN(c2ccc(C(N)=O)cc2)CC1
inactive: max response (CRL-7250) 0.998% | max response (HEK293) 3.1% | outcome (HaCat [1]) | max response (KB-3-1) -1.44% | outcome (NIH3T3 [2]) | outcome (HACAT [3]) | outcome (NIH3T3 [4]) | Potency (C33A) | Potency (CAOV3) | outcome (CASKI) | Potency (Es-2) | Potency (HeLa) | Potency (Hek293T) | Potency (JEG-3) | Potency (OV90) | Potency (PA-1)

O=C(O)/C=C/c1ccc(O[C@@H]2O[C@H](CO)[C@@H](O)[C@H](O)[C@H]2O)cc1
inactive: outcome (CRL-7250) | max response (HEK293) -0.219% | outcome (HaCat [1]) | outcome (KB-3-1) | outcome (NIH3T3 [2]) | outcome (HACAT [3]) | outcome (NIH3T3 [4]) | Potency (C33A) | Potency (CAOV3) | outcome (CASKI) | Potency (Es-2) | Potency (HeLa) | Potency (Hek293T) | Potency (JEG-3) | Potency (OV90) | Potency (PA-1)

CC1(C)CC[C@]2(C(=O)O)CC[C@]3(C)C(=CCC4[C@@]5(C)CC[C@H](O[C@@H]6O[C@H](C(=O)O)[C@@H](O)[C@H](O[C@@H]7O[C@H](CO)[C@H](O)[C@H](O)[C@H]7O)[C@H]6O[C@@H]6O[C@H](CO)[C@@H](O)[C@H](O)[C@H]6O)C(C)(C)C5CC[C@]43C)[C@@H]2C1 (some centres undefined)
inactive: max response (CRL-7250) 3.2% | max response (HEK293) -6.56% | outcome (HaCat [1]) | outcome (KB-3-1) | outcome (NIH3T3 [2]) | outcome (HACAT [3]) inactive [at 4.96 µM] | outcome (NIH3T3 [4]) inactive [at 4.96 µM] | activity change, negative = cytotoxicity (C33A) 4.15% [at 6.55 µM] | activity change, negative = cytotoxicity (CAOV3) 0.251% [at 6.55 µM] | activity change, negative = cytotoxicity (CASKI) 11.8% [at 6.55 µM] | activity change, negative = cytotoxicity (Es-2) -0.476% [at 6.55 µM] | activity change, negative = cytotoxicity (HeLa) -1.9% [at 6.55 µM] | activity change, negative = cytotoxicity (Hek293T) -0.735% [at 6.55 µM] | activity change, negative = cytotoxicity (JEG-3) 4.16% [at 6.55 µM] | activity change, negative = cytotoxicity (OV90) 8.65% [at 6.55 µM] | activity change, negative = cytotoxicity (PA-1) 2.41% [at 6.55 µM]

Nc1ncnc2c1c(COc1cccc(Cl)c1)nn2C1CCOCC1
inactive: max response (CRL-7250) -3.67% | max response (HEK293) -4.69% | outcome (HaCat [1]) | outcome (KB-3-1) | outcome (NIH3T3 [2]) | outcome (HACAT [3]) | outcome (NIH3T3 [4]) | Potency (C33A) | Potency (CAOV3) | outcome (CASKI) | Potency (Es-2) | Potency (HeLa) | Potency (Hek293T) | Potency (JEG-3) | Potency (OV90) | Potency (PA-1)

— PubChem BioAssay (NCATS)
